Here are results for 31 compounds from PubChem BioAssay (EPA / NIEHS).

More than one record can exist for a structure, and the calls need not agree. The source made the active and inactive calls. Rule for the calls: active = hit-call score of the fitted dose curve at least 0.9, where 1 is the maximum; inactive = score below 0.9.

Read-out in this assay: Cyclin D1 (CCND1), CCND1 (gene 595)
The experiment in a line: LTEA_HepaRG_CCND1: Life Technologies and Expression Analysis (LTEA) Assay for Cyclin D1 (CCND1) using HepaRG (AID 2283451).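 For AC50: TaqMan qRT-PCR transcript level normalised to ACTB GAPDH and POLR2A housekeeping genes.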 The note with it: mRNA level, 48 h; actives raise or lower the signal. Here is the method: LTEA_HepaRG is a cell based, multiplexed-readout assay that uses HepaRG, a human liver cell line, with measurements taken at 48 hours after chemical dosing on a 96-well plate.LTEA_HepaRG_CCND1 is one of 102 assay component(s) measured in the LTEA HepaRG cell culture assay. It is a marker of Cell proliferation, survival, death.Data from the assay component LTEA_HepaRG_CCND1 was analyzed into 1 endpoint. This assay endpoint, LTEA_HepaRG_CCND1, was analyzed with bidirectional fitting relative to DMSO as the negative control and baseline of activity. Using a type of inducible reporter, measures of mRNA induction for gain or loss-of-signal activity can be used to understand regulation of transcription factor activity. To generalize the intended target to other relatable targets, this assay endpoint is annotated to the cell cycle intended target family, where the subfamily is Cell proliferation, survival, death.
A total of 1060 chemcials from the ToxCast library were tested in eight-point concentration-response experiments. Cell culture and cytotoxicity assays were conducted at Thermo Fisher Scientific's Custom Services facility (Madison, WI). A single lot of human HepaRG cells (Thermo Fisher Scientific, Frederick, MD) was used for the cell culture experiments. 96-well format collagen type I coated plates of human HepaRG cells were prepared using established methods. Briefly, cryopreserved HepaRG cells were thawed, plated at a density of approximately 100,000 cells/well in HepaRG Thaw, Plate, and General Purpose media (HPRG770, Thermo Fisher Scientific), and incubated for 48 hours. 0.5% DMSO was selected as vehicle control to balance the requisite need of DMSO in HepaRG cultures to maintain differentiation (for example, baseline metabolism, proportions of hepatocytes vs. cholangiocytes), while enabling further hepatic receptor pathway activation (for example, PXR and CAR) in response to chemical exposure. 48 hours after plating, the culture medium was replaced with HepaRG Serum-Free Incudtion Media. Cells were exposed to each test chemical in duplicate and maintained in CO2 incubators for another 48 hours. Chemical plates were thawed to room temperature and 200x concentrations of treatment groups were prepared. 8-point conentration-reponse curves were made with the highest exposure at 100 uM, followed by half-log dilutions, all in 0.5% DMSO. Each test plate contained variouse controls, induction positive controls (1mM phenobarbital), cytotoxicity positive controls ([…] aflatoxin B1), vehicle controls (0.5% DMSO), and total lysis controls (0.5% DMSO). Cell morphology images were taken using an Essen IncuCyte FLR automated microscope, with six 96-well plates imaged in about 24 minutes. Images were captured and exported and JPEG files. Spent culture media was transfered to black-well plates for the LDH assay, and remaining media was sorted at -80 C for later use. Cells were treated with RLT buffer and frozen until shipped for gene expression analysis. Total RNA was isolated from the cell suspension in 75 uL of Buffer RLT (Qiagen, Germantown, MD 20874) by Quintiles/Expression Analysis (Durham, NC) using a custom isolation procedure. Total RNA from each plate well was transferred to a preamplification plate. Fluidigm's 96.96 Dynamic ArrayTM (Fluidigm, Amsterdam, the Netherlands) technology was used for gene expression analyses by quantitative reverse transcription polymerase chain reaction (qRT-PCR, performed by Quintiles/Expression Analysis, Durham, NC)89. Standard TaqManTM Assays (Applied Biosystems/ThermoFisher Scientific, Foster City, CA) were used to assess the expression of 93 genes selected based on their selectivity and sensitivity to important hepatic receptors known to be modulated by environmental chemicals; importance in human hepatocyte functionality; and hepatotoxicity. […]
As a reminder, the AC50 is the midpoint of the concentration-response curve, whichever way the signal moves. Turning to `C[C@@H]1C[C@@H]([C@H](O)CC2CC(=O)NC(=O)C2)C(=O)[C@@H](C)C1`, the concentration at half-maximal activity (AC50) is 3.34 µM (active). Turning to `NC(=O)O`, the outcome was inactive.

On to `CC(C)(C)c1cc(O)ccc1O`, for which the compound was called inactive. Regarding `Cc1ccccc1N`, the call was inactive.

Turning to `COc1cc(-c2ccc(N)c(OC)c2)ccc1N`, the compound was classed as inactive and the AC50 is 32.7 µM (active). As for `CC(=O)[O][Hg][c]1ccccc1`, the half-maximal activity concentration (AC50) was 3.75 µM (active). Turning to `Oc1cccc2cccnc12`, the compound was called inactive. On to `O=C1C2(Cl)C3(Cl)C4(Cl)C(Cl)(Cl)C5(Cl)C3(Cl)C1(Cl)C5(Cl)C24Cl` (configuration not stated), for which the AC50 was 92.9 µM (active). In the case of `CCOP(=S)(OCC)Oc1nc(Cl)c(Cl)cc1Cl`, the compound was classed as inactive. For the compound `CCC(=O)C(CC(C)N(C)C)(c1ccccc1)c1ccccc1` (configuration not stated), the call was inactive. Take `CN(C)N=O`: the compound was classed as inactive. On the same count and under the same terms, as for `CCOP(=S)(OCC)SCSP(=S)(OCC)OCC`, the entry is “inactive”.

Regarding `O=C(O)C(F)(F)C(F)(F)C(F)(F)C(F)(F)C(F)(F)C(F)(F)F`, the call was inactive. Still for that read-out and setting: as for `CC(C)(OO)c1ccccc1`, the entry is “inactive”; as for `C=C(C)C(=O)[O][Sn]([CH2]CCC)([CH2]CCC)[CH2]CCC`, “inactive”; as for `O=C(O)C(Cl)(Cl)Cl`, “inactive”. On to `O=[N+]([O-])c1ccc(O)c([N+](=O)[O-])c1`, for which the AC50 is 12.6 µM (active). On to `ClC1(Cl)C2(Cl)C3(Cl)C4(Cl)C(Cl)(Cl)C5(Cl)C3(Cl)C1(Cl)C5(Cl)C24Cl` (configuration not stated), for which the call was inactive. Turning to `CCCCCCCCc1ccc(O)cc1`, the AC50 was 0.346 µM (active).

For the compound `CC12CC1(C)C(=O)N(c1cc(Cl)cc(Cl)c1)C2=O` (configuration not stated), the result was inactive.

For the compound `O=c1[nH]c(=O)[nH]c(=O)[nH]1`, the call was inactive. `CC(C)(c1ccccc1)c1ccc(O)c(C(C)(C)c2ccccc2)c1`: the result was inactive.

For `O=C(Nc1ccc2[nH]ccc2c1)c1cc2cc(F)ccc2n1Cc1cccc(F)c1`, the concentration at half-maximal activity (AC50) is 39.5 µM (active). Consider `O=C(O)C(F)(F)C(F)(F)C(F)(F)C(F)(F)C(F)(F)C(F)(F)C(F)(F)C(F)(F)C(F)(F)C(F)(F)F`, for which the outcome was inactive. Take `ClCC(Cl)CCl`: the compound was classed as inactive.

For the compound `CCC(C)(C)c1ccc(O)c(C(C)(C)CC)c1`, the call was inactive. With `C=CC(=O)OCCCCCC(C)C`, the result was inactive.

With `CCN1CCC2(CC1)COc1cc3c(cc12)N(C(=O)c1ccc(-c2ccc(-c4nnc(C)o4)cc2C)cc1)CC3`, the AC50 was 30.8 µM (active).

Regarding `CC(C)(C)CC(C)(C)c1ccc(O)cc1`, the compound was called inactive. As to `Cn1sc(Cl)cc1=O`, the call was inactive.

Regarding `C[C@]12CCC(=O)C[C@@H]1CC[C@@H]1[C@@H]2CC[C@]2(C)[C@@H](O)CC[C@@H]12`, the outcome was inactive.
